# Assay outcomes as filed in PubChem.
# NIH3T3 tox = NIH 3T3 cell cytotoxicity; NIH 3T3 viability, CellTiter-Glo ATP luminescence, 48-72 h; Potency, µM (titrated, usually from 96.7 µM), for the others: top-dose activity change, negative = cytotoxicity, most hits filed as inhibitors; actives 4.3% (n = 94,000); further: nearly all actives have a fitted effect of over 55% in size
#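 ATP-dependent luminescence (CellTiter-Glo) served as the viability signal for NIH 3T3 cells treated with compound for 48 or 72 hr at 37 °C.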
# GPT2 inh = blocks human glutamate pyruvate transaminase 2 | Q8TD30 | AID 1671188 | Potency, µM (titrated, usually from 57.7 µM), for inactives: at the top dose activity change, negative = inhibition, usual class: inhibitors | actives 0.25% (n = 100,000) | Recombinant GPT2, coupled pyruvate oxidase/HRP Amplex Red fluorescence; further: nearly all actives have a fitted effect of over 60% in size
#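 Fluorescence of coupled pyruvate oxidase/HRP/Amplex Red system (50uM Amplex, 30 min, dark) reports pyruvate formed by GPT2. Enzyme reaction: 10ng/uL GPT2, 2mM L-alanine, 250uM a-KG, 30 min room temperature, pH 7.5; 50uM AOA control.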
# NPR1 antag = antagonists of human natriuretic peptide receptor Npr1 | P16066 | HEK293 hNpr1 GloSensor cGMP, ANP-stimulated luminescence | Potency, µM (series often up to 46.3 µM), for inactives: at the top dose activity change, negative = inhibition, hits mostly inhibitors | actives 1.6% (n = 76,000) | AID 1347048; calls by dose curve; further: nearly all actives have a fitted effect of over 60% in size
#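 HEK293 cells stably expressing human Npr1 and cGMP GloSensor pGS-40F, loaded 2 h with 2% GloSensor reagent, given compound 30 min at room temperature. Luminescence read before and 20 min after 0.1 nM hNppA.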
# HEK293 tox = HEK 293 cell cytotoxicity; HEK 293 viability, ATP luminescence (CellTiter-Glo), 48-72 h; actives 6.6% (n = 94,000); AID 1345083; Potency, µM (top dose mostly 115 µM), inactives show at the top dose activity change, negative = cytotoxicity, hits mostly inhibitors; further: nearly all actives have a fitted effect of over 60% in size
#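 Cells seeded first (HEK 293, 250 cells/well), then compound added by pintool. Incubation ran 48 or 72 hr at 37 degree Celsius. CellTiter-Glo was added and luminescence imaged after 10 min at room temperature.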
# Luciferase inh = inhibitors of firefly (Photinus pyralis) luciferase | P08659 | purified P. pyralis luciferase, luminescence, biochemical | Potency, µM (top dose mostly 115 µM), actives largely listed as inhibitors | actives 2.5% (n = 76,000) | AID 1347043; further: nearly all actives have a fitted effect of over 65% in size
# Target sequence (P08659 whole entry, looked up): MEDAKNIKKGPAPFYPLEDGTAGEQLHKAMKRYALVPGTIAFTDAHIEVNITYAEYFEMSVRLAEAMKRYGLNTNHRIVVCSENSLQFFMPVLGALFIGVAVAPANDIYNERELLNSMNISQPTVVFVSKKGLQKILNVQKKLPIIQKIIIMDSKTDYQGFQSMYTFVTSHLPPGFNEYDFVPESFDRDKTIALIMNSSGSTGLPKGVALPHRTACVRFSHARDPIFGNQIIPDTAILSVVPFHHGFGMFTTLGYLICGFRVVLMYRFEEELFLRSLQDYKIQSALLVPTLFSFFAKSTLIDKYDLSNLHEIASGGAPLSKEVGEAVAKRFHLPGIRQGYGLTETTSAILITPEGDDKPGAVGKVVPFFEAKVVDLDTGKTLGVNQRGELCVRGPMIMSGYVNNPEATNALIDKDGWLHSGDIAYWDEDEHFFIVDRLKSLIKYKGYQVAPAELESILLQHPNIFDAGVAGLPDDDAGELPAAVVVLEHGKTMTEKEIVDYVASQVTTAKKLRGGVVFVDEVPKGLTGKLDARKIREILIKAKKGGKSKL
#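 Luminescence read by CCD imager after adding enzyme (10nM final) to wells holding compound, titrated in qHTS. Substrates 10uM each D-luciferin and ATP; buffer 50mM Tris acetate pH 7.5, 10mM Mg acetate, Tween-20, BSA.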
# * hit, by the source's call; i = inactive; u = inconclusive; x = no result shown; ! = not confirmed by another sample; [ ] = remark or other dose. The list is not random: actives were taken first. Their share in the collection is about 10%. Unless noted, the call rests on the fitted dose curve; in most records, active means well fitted curve in the direction sought with a large enough effect; inconclusive means small, poorly fitted or top-dose-only effect, or another doubt; inactive means no such curve, though single readings can be large; an effect the other way counts as inactive or inconclusive. On the % scale 0 is the no-effect control and ±100 the full control effect; potency means the concentration at half of the fitted maximal effect.
SMILES,NIH3T3 tox,GPT2 inh,NPR1 antag,HEK293 tox,Luciferase inh
O=C(Cc1ccccn1)N1CCN(c2nccc(Nc3ccccc3F)n2)CC1,u,i,x,u,x
N#CCCN1C[C@H]2COc3ccccc3[C@H]2N(C(=O)c2ccc(F)cc2)CCC1=O,u,x,x,-18%,x
Cc1cc(=O)n(CC(=O)Nc2cccc(F)c2)c(N2CCc3ccccc3C2)n1,u,1%,2%,u,i
Cc1ccc(Nc2ccnc(N3CCC(NC(=O)NC4CCCC4)CC3)n2)cc1,-10%,-7%,x,-27%,x
Cc1nn2c(c1-c1cccnc1N1CCOCC1)N(CCCc1ccccc1)CCC2,u,-11%[88.5 µM],u,50µM*,i
COc1ccc(OC)c(S(=O)(=O)N2CCC([C@H]3[C@@H](OC)C(=O)N3C(C)C)CC2)c1,-15%,4%,3%,-2%,i
O=C(Nc1ncc(-c2cccc(F)c2)c2c1OCC2)c1ccc(Cl)cc1,u,i,-4%[70.6 µM],100µM*,i
CN(C)C(=O)c1ccc(-c2cc(NC3CCCC3)nc3[nH]ccc23)o1,u,-25%,6%,45µM*,u
Cc1ccccc1C(=O)N1CCC(C(=O)N2CCC(N3Cc4cccn4C3=O)CC2)CC1,-20%,i,x,u,x
N#CC1CCN(C(=O)c2cc(-c3cccs3)c3cccn3n2)CC1,u,i,x,79µM*,x
Cc1ccc(-c2cccc(CN3CCCC(c4nc5ccc(C)cc5c(=O)[nH]4)C3)c2)c(C)c1 (centres undefined),u,-6%,-2%,35µM*!,i
COc1ccc(C(=O)N[C@H]2CO[C@H]3[C@@H]2OC[C@@H]3n2cc(CC3CCCCC3)nn2)cc1,u,i,-26%[70.6 µM],u,i
O=C(NCCn1ccn2nc(-c3ccc(F)cc3)cc2c1=O)c1cccc(Cl)c1,-27%,i,u,-43%,i
Cc1nn(-c2ccc(C(F)(F)F)cc2)c(C)c1[C@@H]1C=C[C@@H](NC(=O)CC(C)(C)CC(=O)O)C1,u,i,1%,-20%,i
CN(C)C(=O)NC1CCN(C(=O)c2ccc(-c3ncccc3C#N)cc2)CC1,-6%,i,x,-4%,x
CN1CCN(Cc2nc(C3(O)CCN(Cc4ccccc4)CC3)cs2)CC1,u,1%[88.5 µM],3%[70.6 µM],u,i
Cn1ncc2c(N3CCN(S(N)(=O)=O)CC3)nc(C3CCCC3)nc21,40µM*,i,-2%,-25%,i
Cc1noc(C)c1-c1cc2cc(CNC(C)C)oc2c(NC2CCN(C)CC2)n1,u,0%[88.5 µM],-2%[70.6 µM],63µM*,i
Cc1cn2nc(C(=O)Nc3ccccc3)cc2c(N(C)Cc2ccccc2)n1,u,i,15%,u,i
O=C1NC2(CCN(CC3CCCCC3)C2)Oc2ccccc21 (centres undefined),u,i,6%[70.6 µM],63µM*,i
Cc1noc2c(NC3CCN(C)CC3)cc(-c3ccccc3)nc12,u,-13%[88.5 µM],1%[70.6 µM],100µM*,i
CCN1c2cc(C(=O)Nc3cccc(OC)c3)ccc2C(=O)N2CCCC21 (centres undefined),-28%,4%,5%,u,i
COCc1ccc2c(c1)c(OC(C)(C)C(=O)NCC[S+](C)(=O)[O-])nn2Cc1ccccc1,35µM*,3%,-1%,-26%,i
CN1C[C@H](C(=O)NCCOc2ccccc2)C[C@H]1c1cccc(C(F)(F)F)c1,u,-19%[88.5 µM],-16%[70.6 µM],100µM*,i
CCCN1CCC2(CCN(C(=O)c3ccc(C)cc3)CC2)Oc2ccccc21,u,i,0%,u,i
SMILES,NIH3T3 tox,GPT2 inh,NPR1 antag,HEK293 tox,Luciferase inh
Cc1cc(OCC(=O)O)c(C)c2c1CC[C@@H]([C@H](C)C(=O)NCc1ccccc1)C2,79µM*,2%[88.5 µM],3%[70.6 µM],i,i
CC(C)(C)CN1CCOC[C@H]1c1ncc(-c2ccc(F)cc2F)[nH]1,u,i,-5%[70.6 µM],u,i
O=C(CCc1ccccc1)N1CCOCC12CCN(Cc1ccccc1)CC2,35µM*,i,-11%[70.6 µM],u,i
CCC1Oc2ccc(NC(=O)C3CCCC3)cc2CN(Cc2ccccc2Cl)C1=O (centres undefined),u,-16%,-5%,79µM*,i
O=C(c1ccccc1Cl)N1CCC(C(=O)N2CCC(N3Cc4cccn4C3=O)CC2)CC1,-22%,-2%,x,-27%,x
O=c1n(-c2ccc([N+](=O)[O-])cc2)nc2n1CCN(Cc1ccc(OC(F)(F)F)cc1)C2,u,i,18µM*,35µM*,i
O[C@@H]1C[C@@H](c2nc(-c3ccc4c(c3)OCO4)no2)N(Cc2ccc(C(F)(F)F)cc2)C1,u,-5%[88.5 µM],-11%[70.6 µM],u,i
COc1ccc(CN2Cc3[nH]nc(-c4ccccc4)c3CC2=O)cc1,u,-13%[88.5 µM],-1%[70.6 µM],i,i
Cc1nn(-c2ccc(C(C)C)cc2)c(C)c1[C@@H]1C=C[C@@H](NCc2cccc(Cl)c2)C1,13µM*,i,u,10µM*,45µM*
Cc1nn(-c2ccc(C(C)C)cc2)c(C)c1[C@@H]1C=C[C@@H](NCc2ccccc2)C1,11µM*,5%[88.5 µM],-13%[70.6 µM],25µM*,63µM*
Cc1cc2c(-c3cccc(O)c3)nc(-c3c(C)noc3C)cc2[nH]1,35µM*,2%[88.5 µM],-22%[70.6 µM],45µM*,i
O=C(NCc1ccc(F)cc1)N1CC[C@@H]2COC(=O)N(Cc3ccccc3)[C@@H]2C1,u,-6%,x,u,x
COc1ccc(CNC(=O)C[C@@H]2CCNC[C@@H]2Cc2cc(-c3ccc(F)cc3)on2)cc1,u,i,-6%,79µM*,i
CCCC(C)C(=O)N1CCn2nc(C(=O)Nc3ccccc3)cc2C1 (centres undefined),-18%,-15%[11.5 µM],-23%,35µM*,i
COc1ccc(C(=O)N2CCCC(c3nn(C)c(=O)n3C(C)C)C2)cc1OC (centres undefined),-26%,2%,x,-17%,x
COc1ccc(-c2nnc(C[C@@H]3C[C@@H](C(C)C)[C@H](CN4CCN(C)CC4)C=C3C)o2)cc1,40µM*,u,-2%,32µM*,i
C#CCNC(=O)C1CCN(c2nccc(Nc3ccccc3Cl)n2)CC1,45µM*,4%,x,u,x
Cc1csc(NC(=O)c2cnc3c(c2)N(C(=O)CCc2ccccc2)CCC3)n1,89µM*,-26%[88.5 µM],-1%[70.6 µM],u,i
Cc1ccc(C)c(S(=O)(=O)N2CCCC(CO)(Cc3cccc(Cl)c3)C2)c1 (centres undefined),u,1%,-15%,u,i
O=C(N1CCC(Cc2nc(-c3ccc(F)cc3)no2)CC1)C1(c2ccccc2)CC1,u,i,u,u,i
COc1ccc(-n2cc(CN3C[C@@H](C)O[C@@H](C)C3)c(-c3cccc(F)c3)n2)cc1,-19%,-6%,-1%,u,i
COc1ccc(NC(=O)Nc2ccc(C)n(CC(=O)N3CCCN(C)CC3)c2=O)cc1,i,5%,-8%,0%,u
COc1ccc(-c2ccnc3nc(C(C)C)nn23)cc1OC,u,i,6%,-1%,i
COCC1CN(C(C)=O)CC12CCN(C1CCN(C(C)=O)CC1)CC2 (centres undefined),-10%,i,-3%,-2%,i
